Screening results from PubChem.
ALR inh = blocks human ALR sulfhydryl oxidase activity. P55789. purified ALR, DTT oxidation, H2O2 HRP-luminol luminescence. inhibition, % (no concentration beside the values). 290,000 compounds, 3.8% hits. AID 485317;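 active = mean replicate inhibition above about 79%, with every replicate also reaching it, limit read from the data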
PABP polyA inh = blocks human PABP binding to poly(A) RNA; fluorescence polarization; 290,000 compounds, 1% hits; AID 2014; inhibition, % at 35 µM; P11940;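 also: calls also rest on retests at 20 µM and on dose response follow-up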
Target sequence (P11940 whole entry, looked up): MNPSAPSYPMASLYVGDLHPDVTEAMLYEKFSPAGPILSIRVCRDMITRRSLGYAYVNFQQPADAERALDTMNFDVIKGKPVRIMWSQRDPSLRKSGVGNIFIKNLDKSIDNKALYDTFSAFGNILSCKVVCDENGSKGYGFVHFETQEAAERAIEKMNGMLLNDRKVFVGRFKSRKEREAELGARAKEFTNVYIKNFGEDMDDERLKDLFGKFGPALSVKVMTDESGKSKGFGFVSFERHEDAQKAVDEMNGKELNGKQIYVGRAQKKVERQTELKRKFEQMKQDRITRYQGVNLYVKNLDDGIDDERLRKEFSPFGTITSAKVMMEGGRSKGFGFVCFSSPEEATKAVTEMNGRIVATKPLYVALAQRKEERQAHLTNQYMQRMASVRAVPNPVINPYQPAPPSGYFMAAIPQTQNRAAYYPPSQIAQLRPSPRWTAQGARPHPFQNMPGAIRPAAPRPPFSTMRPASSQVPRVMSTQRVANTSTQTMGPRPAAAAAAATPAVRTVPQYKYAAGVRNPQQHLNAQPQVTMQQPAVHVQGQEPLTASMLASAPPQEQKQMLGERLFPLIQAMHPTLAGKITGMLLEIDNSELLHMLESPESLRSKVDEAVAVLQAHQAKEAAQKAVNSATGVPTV
eIF4H FP inh = inhibitors of RNA binding by human eIF4H. eIF4H fluorescence polarization binding assay. 290,000 compounds, 0.94% hits. AID 2012. Q15056. inhibition, % at 35 µM;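 also: calls also rest on retests at 20 µM and on dose response follow-up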
PABP1 MLLE inh = inhibitors of microRNA-mediated deadenylation, human PABP1 MLLE binding | 360,000 compounds, 0.36% hits | P11940 | inhibition, % at 20 µM | GST-MLLE / FITC-PAM2 fluorescence polarization; in the data active = inhibition above about 35%, passing the limit was not always enough;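 also: plate controls were DMSO wells with GST-MLLE for no effect and wells lacking GST-MLLE protein for full effect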
Efflux pump mplx = blocks antifungal efflux pumps in multiplex yeast assay. S. cerevisiae Candida pump triplex, Nile Red efflux. AID 485275. 330,000 compounds, 0.44% hits. inhibition, % at 10 µM;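 active = plate passing quality check with inhibition over a set limit, or well fluorescence over plate mean plus 4 SD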;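 also: Nile Red retained in pooled yeast measured as flow cytometry median fluorescence; 0% = buffer negative control and 100% = Enniatin B positive control; higher means more Nile Red kept so more efflux inhibition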
UBC9 SUMO inh = SUMOylation inhibition; 290,000 compounds, 0.36% hits; HTRF SUMOylation assay, SAE1/SAE2 + UBC9, in vitro; inhibition, % at 35 µM; P63279; AID 2006; in the data active = inhibition above about 50%, passing the limit was not always enough
An asterisk follows results filed as active. An excerpt weighted towards active compounds, which were near 4.7% of everything screened. Unless noted, no rule for the calls is given here.

Screening Cc1ccc(-c2nc(SCC(=O)NCC3CCCO3)c(-c3ccccc3)[nH]2)cc1 (configuration not stated) returned ALR inh 38, PABP polyA inh -4, eIF4H FP inh -12, PABP1 MLLE inh 11, Efflux pump mplx 0 and UBC9 SUMO inh 9.
Cc1ccc([C@H]2N[C@]3(CCCN(Cc4ccccc4)C3=O)[C@H]3C(=O)N(C)C(=O)[C@@H]23)cc1 was read as PABP1 MLLE inh -6.
COc1cccc2cc(-c3nc4ccccc4[nH]3)c(=O)oc12 was read as ALR inh -18, PABP polyA inh 8, eIF4H FP inh 3, PABP1 MLLE inh -15, Efflux pump mplx 0 and UBC9 SUMO inh 42.
For Nc1c(C(=O)Nc2ccccc2)sc2nc(-c3cccnc3)ccc12 the results were ALR inh -3, PABP polyA inh 13, eIF4H FP inh 8, Efflux pump mplx 0 and UBC9 SUMO inh 30.
`c1ccc(-n2nnc(-c3nccs3)n2)cc1` gave ALR inh 94*, PABP1 MLLE inh 10 and Efflux pump mplx 0.
`CN(C(=O)CSc1ccc2c(c1)OCCO2)c1ccccc1` gave ALR inh 38, PABP1 MLLE inh 24 and Efflux pump mplx 0.
For Cc1cc2nc(-c3cccnc3SCC(=O)NCc3ccco3)[nH]c2cc1C the results were ALR inh 99*, PABP1 MLLE inh -2 and Efflux pump mplx 0.
`COc1cc(CN2C[C@@H](CO)O[C@@H](n3cnc4c(N5CCN(C)CC5)ncnc43)C2)cc(OC)c1OC` gave PABP1 MLLE inh 2.
`CC1CCN(CCCNC(=O)c2coc3nc4ccccc4nc23)CC1` gave ALR inh 35, PABP polyA inh 11, eIF4H FP inh -2, PABP1 MLLE inh 2, Efflux pump mplx 0 and UBC9 SUMO inh 8.
O=C(/C=C/c1ccc(F)cc1)N1CC[C@@]2(O)CCCC[C@H]2C1 was read as ALR inh -4, PABP polyA inh 13, eIF4H FP inh 1, PABP1 MLLE inh 7, Efflux pump mplx 0 and UBC9 SUMO inh 26.
COc1ccc(C(=O)Nc2ccc([N+](=O)[O-])cn2)c(OC)c1 was read as ALR inh 22, PABP polyA inh 16, eIF4H FP inh -4, PABP1 MLLE inh 0, Efflux pump mplx -2 and UBC9 SUMO inh -18.
Screening COc1cc(-c2coc3c(C(=O)NC4CCCCC4)cccc23)ccc1O returned PABP1 MLLE inh -11.
Cc1cc(C)c2nc3sc(=Cc4ccc(-c5ccccc5C(=O)O)o4)c(=O)n3c2c1 was read as PABP1 MLLE inh -106.
Screening O=C1CC2c3ccccc3C1C1C(=O)N(Cc3ccccc3)C(=O)C21 (configuration not stated) returned ALR inh 17, PABP polyA inh -2, eIF4H FP inh 0, PABP1 MLLE inh -6, Efflux pump mplx 0 and UBC9 SUMO inh -13.
CC(C)(C)OC(=O)C[C@H]1C/C=C\C[C@@H](CC(=O)N(CCO)Cc2ccccc2)C(=O)N2CCC[C@H]2COC1=O was read as ALR inh -3, PABP1 MLLE inh 1 and Efflux pump mplx 0.
COc1cc(/C=C(/NC(=O)c2ccccc2)C(=O)Nc2ccc(O)cc2)c([N+](=O)[O-])cc1OC was read as ALR inh 99*, PABP polyA inh -7, eIF4H FP inh -9, PABP1 MLLE inh 2, Efflux pump mplx 1 and UBC9 SUMO inh 16.
`C[C@H]1CN([C@@H](C)CO)C(=O)c2cccc(NC(=O)Nc3ccc(C(F)(F)F)cc3)c2O[C@@H]1CN(C)S(=O)(=O)c1ccc(Cl)cc1` gave ALR inh -4, PABP1 MLLE inh 0 and Efflux pump mplx 1.
CCc1n(CC(O)COCC2CC=CCC2)c2ccccc2[n+]1C (configuration not stated) was read as PABP polyA inh 50, eIF4H FP inh -18, PABP1 MLLE inh -79, Efflux pump mplx 0 and UBC9 SUMO inh 14.
`CCSc1nc2c(c(-c3ccc(C)o3)c1C#N)CCCC2` gave ALR inh 83*, PABP polyA inh -3, eIF4H FP inh 1, PABP1 MLLE inh 5, Efflux pump mplx 0 and UBC9 SUMO inh 11.
Cc1c(N=C/C=C2/N(C)c3ccccc3C2(C)C)c(=O)n(-c2ccccc2)n1C was read as ALR inh 99*, PABP polyA inh 12, eIF4H FP inh 12, PABP1 MLLE inh 11, Efflux pump mplx 0 and UBC9 SUMO inh 17.
CCOC(=O)C1(C)CCCN(C(=O)c2ccc(OC)c(OC)c2)C1 (configuration not stated) was read as PABP1 MLLE inh 1.
CCOC(=O)C1=C(COC(=O)/C=C/c2cccc(Cl)c2)NC(=O)NC1C (configuration not stated) was read as ALR inh -6, PABP1 MLLE inh -1 and Efflux pump mplx 0.
For CCN(CC)S(=O)(=O)c1ccc(C(=O)Nc2nnc(CSC)o2)cc1 the results were ALR inh 91*, PABP polyA inh 8, eIF4H FP inh 3, PABP1 MLLE inh 7, Efflux pump mplx 0 and UBC9 SUMO inh 9.
`Cc1ccc(C(=O)CC(C(=O)O)c2cn(CCC#N)c3ccccc23)cc1` (configuration not stated) gave ALR inh 96*, PABP polyA inh -6, eIF4H FP inh -1, PABP1 MLLE inh -9, Efflux pump mplx 0 and UBC9 SUMO inh 8.
For COc1cc(C(=O)OCC(=O)Nc2ccccc2)cc2c1OCCO2 the results were PABP1 MLLE inh -3.
COc1ccc(-c2csc(NC(=O)CSc3nc(C)nc4sc(C(=O)O)c(C)c34)n2)cc1 was read as ALR inh 99*, PABP polyA inh 44, eIF4H FP inh 21, PABP1 MLLE inh 14, Efflux pump mplx 0 and UBC9 SUMO inh 48.
Cn1c(SCC(=O)Nc2ccccc2F)nc2c(c1=O)SCC2 was read as ALR inh 88*, PABP polyA inh -8, eIF4H FP inh 4, PABP1 MLLE inh 12, Efflux pump mplx 0 and UBC9 SUMO inh 6.
